# From the supplement of paper PMC6555819
# How the values were obtained:
# Assay in all cases: PBM binding z-score (relative to random genomic background probes); higher = stronger binding; sequences stand for … in GC…GCGATTGACAGCGTAGAATGAAGG
# [1] = system: FXR:RXRa (NR concentration 270 nM, RXRa partner concentration 90 nM)
# How it was run: (§1)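 Binding z-scores were set against random background probes. The data came from custom Agilent 4×180K protein-binding microarrays carrying double-stranded probes with 34-nt variable regions, incubated 1 h with ligand-free nuclear receptor dimers. Partner-specific antibodies detected binding, and scanned fluorescence was regression-normalized.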
# [2] = system: LXRa:RXRa (NR concentration 270 nM, RXRa partner concentration 90 nM)
# How it was run: as §1
# [3] = system: LXRa homodimer (NR concentration 270 nM)
# How it was run: as §1
# [4] = system: LXRb:RXRa (NR concentration 270 nM, RXRa partner concentration 90 nM)
# How it was run: as §1
# [5] = system: LXRb homodimer (NR concentration 270 nM)
# How it was run: as §1
# [6] = system: PPARa:RXRa (NR concentration 270 nM, RXRa partner concentration 90 nM)
# How it was run: as §1
# [7] = system: PPARg:RXRa (NR concentration 180 nM, RXRa partner concentration 90 nM)
# How it was run: as §1
# [8] = system: PPARg:RXRa 270nM:90nM, anti-RXR (NR concentration 270 nM, RXRa partner concentration 90 nM)
# How it was run: as §1
# [9] = system: PPARg:RXRa 30nM:10nM, anti-RXR (NR concentration 30 nM, RXRa partner concentration 10 nM)
# How it was run: as §1
# [10] = system: PPARg:RXRa 90nM:30nM, anti-RXR (NR concentration 90 nM, RXRa partner concentration 30 nM)
# How it was run: as §1
Sequence,PBM binding z-score [1],PBM binding z-score [2],PBM binding z-score [3],PBM binding z-score [4],PBM binding z-score [5],PBM binding z-score [6],PBM binding z-score [7],PBM binding z-score [8],PBM binding z-score [9],PBM binding z-score [10]
CGTCCAAGGTCAGAGAGGTCGGTGAATGCCGAGT,4.71,3.52,0.408,2.4,-0.461,3.87,2,2.92,0.323,1.8
CCGAGTAGGCTATGGGGCATTCAGGCAACGGTGA,-0.882,-1.01,-0.67,-0.799,-1.07,0.341,1.43,2.92,0.549,2.35
CCTATTAGTTGAACATAAGGGCAACCGAAGCTCG,0.402,0.518,0.603,0.454,0.71,0.594,0.576,0.441,0.18,0.415
CCTACTGGGCCAAAGATCATTGATTCCAATGCTC,-0.285,-0.527,-0.374,-0.317,-0.68,3.5,6.88,7.31,6.04,7.74
CAGCCTAGGTCAGGGCCAGTATAGGAGGAACGTT,1.63,0.984,0.0185,0.506,-0.929,2.13,0.978,1.03,0.126,0.524
TATACACGGTCAAAGGCCAGAGTACGAATGTCGA,1.3,3.22,2.75,0.929,1.43,2.04,3.99,4.34,2.65,4.3
GCTATTAGTTGAAAGGGCACCCGAATGATTCTCG,0.43,0.387,0.235,0.554,-0.128,2.14,2.65,4.3,2.41,3.99
TCGAGTAGGTTACCAATGGGGCATTCATCTTTCT,-0.000727,1.01,-0.201,1.21,-0.516,1.23,0.329,1.33,1.28,1.18
GCAGATAGGTGAAACGCAGGTAACTCAGGGTGGC,-0.146,0.0468,-0.529,-0.0922,-1.28,1.27,0.838,0.277,-0.496,0.174
CCGACTGGGCCAAAGGTTACCATACTCAGTACGA,1.06,1.26,0.13,2,-0.974,5.39,10.7,9.42,9.58,10.6
CAAACTAGGTCACCGGAAGGTCACAGTCCGCATG,6.17,5.52,4.03,4.77,1.26,5.9,9.97,7.71,6.06,7.55
ATCTCTAGGTAACCAAGTTCGGTGAATGCCGAAC,0.162,0.167,0.0553,0.11,0.555,0.569,0.336,0.74,0.0695,0.909
CCTACTGGGCCAAAAAGGTTATTGATGCCGATAA,-0.207,0.612,0.14,1.08,-0.751,2.15,0.965,1.85,0.374,1.29
CCTAGTTGGACAGGAGGTCACACACCGGATATGA,3.17,3.27,1.86,3.19,0.666,4.11,2.52,2.96,0.938,2.35
TCTACTAGTTGATTAGGGCAACCGAAACAGCGGA,-0.0181,-0.4,-0.422,0.0832,-0.553,0.777,0.366,1.66,3.06,2.31
GGAACGAGGCCAAGTTGATAGCAGAGTTTGATGG,-0.211,-0.562,-0.768,-0.914,-0.878,0.0938,0.353,0.159,-0.422,-0.286
TGTCGAAGTTCAAAGGTAACGTAAGTATCCACAC,4.25,4.02,1.18,3.18,0.108,4.72,4.47,5.23,2.95,4.34
TCTTGGAGATCAAAGGTTAAGAAAGCCGAAGCCT,2.17,2.17,-0.196,2.2,-0.93,4.34,5.56,6.62,5.5,7
CCTACTGGGCCATAGGTCATTGATTCCAATGCTC,1.76,2.08,1.23,2.39,-0.227,5.16,9.89,8.77,8.56,10.3
GCTTACGGGCCAAAGGTTATAGCATGAATAGAAT,1.52,1.75,-0.0531,2.24,-0.287,4.59,8.48,7.11,6.58,7.83
TGAATGAGGTTATAAGATCCGGGAACGTTGCAAA,1.15,1.21,-0.3,0.909,-0.0595,2.45,1.01,1.33,0.723,1.15
ATATCTAGGTAAAGATAGTTCAGTGAATGCAAAT,0.0166,3.97,0.545,0.556,0.365,2.2,3.15,1.99,1,1.6
CCTAGCAGGCCAGGGTCACGCAAGCATTTCGCTT,4.27,3.3,-0.658,3.24,-0.358,4.73,3.11,3.95,0.595,2.58
GCTAGTTGGTCAGTAAAAGGCCACACACCGGTCG,-0.0469,-0.0882,-0.17,-0.23,-0.629,0.0643,0.521,0.122,-0.368,0.378
TCATATAGGTAAATTCTAGGTGAAAGTCCGATCT,1.45,1,0.27,0.797,0.0785,2.29,1.84,3.22,4.21,3.75

Sequence,PBM binding z-score [1],PBM binding z-score [2],PBM binding z-score [3],PBM binding z-score [4],PBM binding z-score [5],PBM binding z-score [6],PBM binding z-score [7],PBM binding z-score [8],PBM binding z-score [9],PBM binding z-score [10]
CCTACTGGGCCAAAGGTCATTAATTCCAATGCTC,4.33,4.53,3.47,4.65,0.938,6.19,12.5,10.3,12.4,12.4
CAAACTAGGTCACCGGAAGGTCAAAGCCCGCATG,6.08,5.95,4.27,5.11,1.45,6.06,9.85,7.89,5.9,7.57
AGTCCAAGTTCAGGACGAGGTAACGTAAAGCACG,1.19,0.849,0.0911,0.596,-0.522,1.35,0.826,0.394,0.136,0.0902
CCTACTGGGCCCAAGGTCATTGATTCCAATGCTC,2.45,2.46,1.44,2.53,0.0311,3.65,6.53,6.93,5.33,6.47
CCTTCTGGGCCAAAGGTCATTGATTCCAATGCTC,4.88,5.18,4.15,5,1.15,6.61,11.3,10.2,10.6,11.4
ACAGACTGGTGAGTGAAGGTAACTCAGCTGGACG,-0.31,-0.557,-0.264,-0.755,-0.871,-0.552,0.259,-0.5,-0.557,-0.438
CGTACTAGGTCATTGACAGGACAGTGAATAGTAA,4.65,3.15,0.997,2.29,0.27,4.07,6.36,5.47,3.06,4.93
AGGATGAGGTTATTAAGATCAGGGAATTGCGGTC,2.1,1.84,0.789,1.65,0.764,2.29,1.06,1.24,0.391,0.788
TCCTGTAGATCAATAGAGGTTAAGAAAGTGCGCT,0.952,3.56,0.803,1.93,0.0925,1.74,-0.0634,1.63,2.77,2.39
CCAGACAAGTGAAAGGTAACTCAGTCTGGTACGC,-0.0838,0.254,-0.234,0.206,-0.315,1.07,1.42,2.61,0.692,1.77
ACTCGGAGGACAAAGGTCAGTGCTACGCCAGTGA,3.58,3.67,1.45,2.94,0.443,4.64,6.76,6.58,5.31,7.31
CGTCCAAGGTAAAGGTCAGTGAAAGAGACTCGAA,3.41,3.38,0.618,3.01,-0.119,4.54,5.24,6.05,3.76,5.72
AGTAAAAGTTCATCTAGGTAACGTAAGATATGCT,6.26,5.78,5.21,3.31,1.71,4.42,3.98,3.88,1.55,2.54
ATCTCTAGGTAAAGATAGTTTAGTGAATGCAAAT,0.535,0.896,0.494,0.361,0.415,0.104,0.777,0.218,0.448,0.329
AGAATGAGGTTAAGATCAGGGGAACAGAATACAT,2.39,1.58,0.0516,1.98,0.284,3.55,2.33,2.48,0.75,1.88
ATAGGTAGGTTACATCCGGGTCATTCAGGCTATG,2.31,4.03,1.3,2.53,0.566,3.17,2.36,2.74,0.814,1.92
TCAGACAGGTGAAGGTATCTCAGGTACGCAGTCG,0.108,0.719,-0.00263,0.477,-0.0583,0.944,0.741,2.22,3.93,3.03
ATATGTAGGTTATCGGGTCAGTCAGTTTGCGCAT,2.15,2.12,0.91,1.91,1.49,4.28,6.83,5.81,3.11,5
ATACCAAGGTGATCGTGAGGGCGTTGATACTAAC,0.788,0.233,-0.00704,0.447,-0.219,0.489,0.369,-0.183,-0.112,-0.238
AGAATCAGGTTAAGATCAGGGAAACAGAATACAT,0.729,0.662,0.295,0.799,0.474,1.68,1.18,1.05,0.692,0.624
CCTACTGGGCCTTCAGGTCATTGATATCAACGTT,1.24,0.751,0.919,1.3,-0.3,1.93,0.682,1.85,0.024,1.09
TCTAGCAGGCCAGAGGGTCACTCCAGAGGTACGG,0.862,0.694,-0.544,0.582,-0.995,1.91,1.19,2.54,1.72,2.31
AGAATGAGGTTATACGTAAATCAGGGAAGAAAGT,2.3,1.9,0.21,1.77,0.0752,3.24,2.5,2.79,0.991,2.07
TCTAGTTGGTCAAAGGTCACCCACTCGAAATGCG,5.47,5.45,3.51,5.12,1.68,6.36,11.3,9.99,10.9,12.3
